Sampled rows, rich in hits. Any-hit rate of the full collection: about 3.4%.
GPR151 activ: activators of human GPR151; Q8TDV0; PathHunter beta-arrestin GPR151 cells, luminescence; activation, % at 11.2 µM; 650,000 compounds, 1% hits; in the data active means activation above about 4.9%;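 further: 0% = median of compound wells and 100% = cells with positive control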
MITF inh: human MITF inhibition, primary screen | O75030 | AlphaScreen MITF homodimerization, bead proximity signal | inhibition, % at 2.6 µM | 650,000 compounds, 0.91% hits; in the data active means inhibition above about 50%;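 further: 0% = vehicle wells with protein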
Target sequence (O75030 whole entry, looked up): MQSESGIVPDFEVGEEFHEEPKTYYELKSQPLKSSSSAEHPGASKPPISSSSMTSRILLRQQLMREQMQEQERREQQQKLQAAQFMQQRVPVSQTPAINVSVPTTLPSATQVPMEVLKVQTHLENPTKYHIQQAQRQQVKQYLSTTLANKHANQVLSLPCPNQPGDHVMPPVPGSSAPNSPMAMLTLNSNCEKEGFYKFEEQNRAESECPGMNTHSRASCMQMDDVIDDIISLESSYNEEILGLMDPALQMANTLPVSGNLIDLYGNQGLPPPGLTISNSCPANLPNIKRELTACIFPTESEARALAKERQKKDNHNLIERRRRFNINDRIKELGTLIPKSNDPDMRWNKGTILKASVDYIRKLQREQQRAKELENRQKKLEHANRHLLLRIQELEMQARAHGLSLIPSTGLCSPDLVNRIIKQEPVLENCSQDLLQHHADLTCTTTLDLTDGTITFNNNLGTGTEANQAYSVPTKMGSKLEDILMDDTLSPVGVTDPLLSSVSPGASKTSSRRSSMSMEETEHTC
TEAD-YAP inh: TEAD-YAP interaction inhibition; HEK-TIYL cells, TEAD-Gal4/YAP UAS-luciferase luminescence; inhibition, % at 9.12 µM; 640,000 compounds, 1.4% hits; in the data active means inhibition above about 32%;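 further: 0% = median of test compound wells and 100% = reference inhibitor wells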
FBW7 act: activators of human E3 ligase FBW7; Q969H0; AlphaScreen FBW7–phospho-cyclin E peptide binding, activator screen; normalized activity (activation), % at 26.1 µM; 650,000 compounds, 0.13% hits; AID 1259310; in the data active means normalized activity above about 1.9%;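 further: purified mutant Fbw7 with reduced substrate affinity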
GPR151 confirm: human GPR151 activation, confirmation screen. 6,700 tested, under 10 active. GPR151 PathHunter beta-arrestin cells, luminescence, 90 min; % of EA-reagent control over plate median. activation, % at 11.2 µM. shares compounds with GPR151 activ;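 active means mean percent activation across replicates above the confirmation screen cutoff of 4.91%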
GPR119 ag: activates human GPR119 in a GPR151 counter-screen. shares compounds with GPR151 activ. GPR119 PathHunter beta-arrestin cells, luminescence, 90 min; 0 = compound-well median, 100 = enzyme-acceptor control. activation, % at 11.2 µM. 6,700 compounds, 0.3% hits. AID 1508611;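 active means mean percent activation in the counterscreen above 29.09%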;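 further: counterscreen on off-target GPR119 to flag nonselective hits from the GPR151 activator screen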
* = called active by the depositor; . = no result shown; ! = a repeat was not active.

SMILES	GPR151 activ	MITF inh	TEAD-YAP inh	FBW7 act	GPR151 confirm	GPR119 ag
N#Cc1ccc(NC(=O)c2cc(-c3ccc(Cl)cc3)on2)cc1	-0.6	-6.2	8.1	0.0	.	.
O=[N+]([O-])c1ccccc1S(=O)(=O)c1ccccc1[N+](=O)[O-]	5.5*	16.3	9.7	0.5	0.0	-0.7
CS(=O)(=O)N(CC(=O)Nc1ccc2c(c1)OCCO2)c1ccc(Br)cc1	-0.6	-2.5	-65.4	-0.1	.	.
CCOC(=O)c1c(NC(=O)COc2ccc3c(C)cc(=O)oc3c2)sc2c1CCC(C)C2 (centres undefined)	5.4*	-4.5	2.7	0.1	0.3	10.0
N#Cc1ccccc1OCC(=O)N=Nc1c(O)[nH]c2ccccc12	6.0*	5.0	-14.4	-0.2	-0.7	-2.8
Cc1cc(Nc2ccc(I)cc2)n2ncnc2n1	0.3	-5.4	-6.2	-0.2	.	.
C=CCn1c(CCNC(=O)C(C)C)nc2ccccc21	7.0*	4.9	-0.8	0.0	-0.1	4.2
Cc1ccc(S(=O)(=O)Nc2cccc(Cl)c2)cc1C(=O)O	-0.3	6.0	-0.3	0.2	.	.
COc1ccc(-n2nc3c(c2NC(=O)CCC2CCCC2)CS(=O)(=O)C3)cc1	16.7*	-3.1	-4.6	-0.3	0.5	9.2
CN1CCN(C2=Nc3c(Cl)cc(Cl)c4cccc2c34)CC1	11.8*	-1.8	-9.8	-0.1	1.4	-0.8
CN(c1ccc(C(=O)N2CCCC2)cc1)S(=O)(=O)c1ccc(Cl)cc1	6.6*	9.9	0.6	0.1	-0.9	-15.5
O=C(Nc1ccc(Cl)c(Cl)c1)c1cc(Cl)ccc1NS(=O)(=O)c1cccc2nsnc12	1.1	-6.4	-6.9	-0.1	.	.
COC(=O)c1ccc(NC(=O)COC(=O)Cc2ccc(-c3ccccc3)cc2)cc1	-4.1	-5.6	0.3	-0.1	.	.
Cc1cc(=O)n2nc(N3CCCC(C(=O)Nc4cc(Cl)ccc4C)C3)sc2n1 (centres undefined)	1.3	11.9	10.4	-0.1	.	.
CCCCC[C@H](O)/C=C/C1=C(C/C=C\CCCC(=O)O)C(=O)CC1	9.3*	-4.8	.	.	-0.1	-8.8
Cc1cc(=O)[nH]c2nnc(SCC(=O)N3CCCCCC3)n12	6.1*	-4.0	4.0	-0.2	-0.3	0.1
CCOC(=O)/C(C#N)=N\Nc1ccccc1OC	-0.3	-1.8	-7.1	-0.1	.	.
NC[C@@H]1CC[C@@H](N)[C@@H](O[C@H]2[C@H](O)[C@@H](O[C@H]3O[C@H](CO)[C@@H](O)[C@H](N)[C@H]3O)[C@H](N)C[C@@H]2N)O1	0.1	14.9	-1.2	-0.1	.	.
COC(=O)c1ccc(NC(=O)c2c(NCc3ccc(C)o3)sc3c2CCCC3)cc1	8.1*	14.2	-6.8	-0.2	1.5	0.1
CC(C)NC(=O)C1CCC(=O)N1Cc1ccccc1Cl (centres undefined)	0.3	5.0	-17.5	0.1	.	.
CN(CCc1ccccn1)c1nc2nonc2nc1NCc1ccccc1	-0.6	4.0	-0.8	-0.1	.	.
COc1ccc(Cn2c(-c3nonc3N)nc3ccccc32)cc1	1.3	0.4	-5.6	0.1	.	.
CCOC(=O)C1CCN(Cc2ccc(Cl)cc2Cl)CC1	0.4	39.4	-1.4	0.1	.	.
N#C/C(=C\Nc1ccc(F)c([N+](=O)[O-])c1)c1nc(-c2cccc([N+](=O)[O-])c2)cs1	8.8*	-7.8	-3.4	0.0	-0.6	4.1
CCNS(=O)(=O)c1ccc(NC(=O)Nc2cccc([N+](=O)[O-])c2)cc1	13.2*	4.6	1.5	-0.2	0.0	2.5
SMILES	GPR151 activ	MITF inh	TEAD-YAP inh	FBW7 act	GPR151 confirm	GPR119 ag
Cc1nonc1N=NN(Cc1ccc([N+](=O)[O-])cc1)c1nonc1C	7.4*	9.4	8.4	-0.1	0.4	-4.6
CC(C)OCCCNc1cnn(C23CC4CC(CC(C4)C2)C3)c(=O)c1Cl	-0.7	9.1	0.1	0.3	.	.
c1ccc(OCCNc2ncnc3nc(N4CCN(c5ccccn5)CC4)[nH]c23)cc1	2.9	12.3	0.8	-0.2	.	.
O=C(CSc1nc(N2CCCCC2)nc(N2CCCCC2)n1)Nc1ccc(F)cc1	9.8*	-18.0	0.3	0.1	0.8	-1.3
CCOc1ncccc1C(=O)NCC12CC3CC(CC(C3)C1)C2	0.2	-6.2	4.9	0.0	.	.
CC(C)CNC(=O)c1c(O)c2ccccc2[nH]c1=O	0.2	-4.7	-20.4	-0.1	.	.
CN1CCC(=C2c3ccccc3C=Cc3ccccc32)CC1	5.3*!	-15.1	-10.8	-0.1	0.2	-5.8
Cc1cc(C)nc(SCC(=O)N2CCCCC2)n1	7.5*	13.1	-1.8	0.1	0.1	15.4
COC(=O)c1c(NC(=O)c2ccc(C)cc2)sc2c1CCCC2	6.5*	0.9	3.7	0.0	0.4	13.9
COc1cccc(-n2cc(C(=O)Nc3ccccc3Cl)c3ccccc3c2=O)c1	-1.9	6.0	9.1	0.6	.	.
N#Cc1c(-c2ccncc2)cc(-c2ccc(Cl)cc2)nc1N	5.4*	-11.2	-6.7	-0.1	0.0	-2.2
CN(CC(=O)NCc1cccnc1)c1nnc(N2CCCC2=O)s1	5.2*	9.8	2.6	-0.1	0.5	4.0
COc1ccc(N2C(=O)CSC2c2ccc(C(C)C)cc2)cc1 (centres undefined)	1.2	-15.9	4.0	-0.1	.	.
O=C(NCc1cccnc1)c1cccc(Nc2ccc3ncccc3c2)n1	5.3*	-4.0	1.6	-0.1	0.3	0.9
CCCCCC(=O)/C=C/[C@@H]1[C@@H](C/C=C\CCCC(=O)O)[C@@H](O)C[C@H]1O	5.5*	-2.2	.	.	1.0	7.1
COCCCC1CCN(Cc2nc(-c3ccccn3)no2)CC1	6.7*	-2.6	-9.0	0.1	0.2	-0.3
COc1ccc(-c2noc(CN(C(C)C)S(=O)(=O)c3ccc(F)cc3)n2)cc1	10.6*	-4.8	-5.1	-0.1	0.1	-6.8
NNC(=O)CSc1nc2cccnc2s1	5.1*	-15.0	1.9	-1.3	-0.3	5.9
Cc1nccn1-c1ccc(NC(=O)C2CCCN(C3CCSCC3)C2)cc1 (centres undefined)	6.8*	-22.5	12.5	0.1	1.1	-3.0
CCNc1nc(OC(C(F)(F)F)C(F)(F)F)nc(N2CCCCC2)n1	6.0*	-9.2	3.1	-0.2	2.0	13.1
CCCCC(C)(C)[C@H](O)/C=C/[C@H]1C=CC(=O)[C@@H]1CCCCCCC(=O)O	-0.8	12.2	.	.	.	.
COC(=O)c1ccccc1C(=O)c1cccc2ccccc12	10.1*	-3.4	1.3	-0.2	0.2	-3.9
CC(C)(C)NC(=O)Cn1cc(S(=O)(=O)Cc2ccccc2)c2ccccc21	8.3*	0.7	-10.6	0.0	0.3	-2.7
COc1ccccc1-n1c(-c2ccc(NS(C)(=O)=O)cc2)n[nH]c1=S	6.5*	2.1	-8.9	0.0	-0.9	-6.3
CC1(c2ccc3c(c2)OCCO3)NC(=O)N(Cc2cc(=O)oc3cc4c(cc23)CCC4)C1=O (centres undefined)	6.7*	4.2	0.0	-0.1	-0.4	0.3
O=C(CSC1CC(=O)N(c2cccc(Br)c2)C1=O)Nc1ccc2ccccc2c1 (centres undefined)	-0.3	13.0	5.4	0.3	.	.
CCCOc1ccc(-c2nnc(SCC(N)=O)n2-c2ccccc2)cc1	5.3*	-1.5	7.8	0.0	0.4	2.9

Bioassay records deposited in PubChem BioAssay by The Scripps Research Institute Molecular Screening Center.
